# Assay outcomes as filed in PubChem.
# TrxR1 substrate = is turned over as a substrate by rat TrxR1; purified TrxR1 substrate turnover, NADPH consumption readout; 390,000 compounds, 0.01% hits; AID 588456; Potency, µM (doses to about 114 µM), for inactives: at the top dose activity change, negative = substrate turnover; O89049; further: potency means the concentration at half of the fitted maximal effect; on the % scale 0 is the no-effect control and ±100 the full control effect; nearly all actives have a fitted effect of over 50% in size
#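 Rat TrxR1, dispensed at 90 nM, was prereduced with 400 uM NADPH (final) for 5 min at ~22 deg C, then incubated with compound 15 min before 400 uM selenite. A first-read NADPH fluorescence drop versus no-compound background flagged substrates.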
# Sfp inh = Sfp phosphopantetheinyl transferase inhibition | Q9F4F7 | Biochemical Sfp PPTase activity, qHTS | Potency, µM, for inactives: largest response in the series, negative = inhibition, most hits filed as inhibitors | 310,000 compounds, 3.5% hits | AID 1490;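 further: the enzyme is Sfp with the accession as filed and its product quenches rhodamine fluorescence; potency means the concentration at half of the fitted maximal effect; 0% = enzyme reaction without inhibitor and -100% = no enzyme wells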
#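 With Hepes-Na pH 7.6 buffer containing 10 mM MgCl2, Sfp (15 nM) modified BHQ-2-YbbR (12.5 uM) using rhodamine-CoA (5 uM). Two reads 30 minutes apart at 525/598 nm yielded each well's rate.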
# PLK1 PBD inh = PLK1 (human) polo-box domain binding inhibition; P53350; Plk1 PBD binding of FITC phosphopeptide, fluorescence polarization; Potency, µM, inactives show max response, negative = inhibition, usual class: inhibitors; 360,000 compounds, 2.8% hits; AID 720504; further: potency means the concentration at half of the fitted maximal effect; series mostly up to about 57 µM; on the % scale 0 is the no-effect control and ±100 the full control effect; nearly all actives have a fitted effect of over 65% in size
# VDR inhibitor = inhibitors of human vitamin D receptor; VDR-SRC2-3 peptide fluorescence polarization, 2 h; AID 504847; Potency, µM, for inactives: max response, negative = inhibition, actives largely listed as inhibitors; 400,000 compounds, 0.93% hits; further: potency means the concentration at half of the fitted maximal effect; on the % scale 0 is the no-effect control and ±100 the full control effect
# Target sequence (P11473 whole entry, looked up): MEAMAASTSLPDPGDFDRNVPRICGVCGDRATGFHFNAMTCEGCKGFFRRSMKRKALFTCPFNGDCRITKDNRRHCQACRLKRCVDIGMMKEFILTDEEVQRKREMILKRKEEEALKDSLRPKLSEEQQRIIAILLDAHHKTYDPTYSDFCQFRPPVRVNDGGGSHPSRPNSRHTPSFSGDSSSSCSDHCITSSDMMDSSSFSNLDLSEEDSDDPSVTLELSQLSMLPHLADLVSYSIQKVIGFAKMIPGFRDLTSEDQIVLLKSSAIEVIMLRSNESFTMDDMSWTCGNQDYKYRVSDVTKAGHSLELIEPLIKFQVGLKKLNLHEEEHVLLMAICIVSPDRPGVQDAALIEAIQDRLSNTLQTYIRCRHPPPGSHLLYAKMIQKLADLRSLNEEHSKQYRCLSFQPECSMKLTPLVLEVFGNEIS
#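 Compounds are added to VDR with labelled SRC2-3 coactivator peptide and held 2 h at room temperature. Inhibition of the VDR–peptide interaction is then read as a change in fluorescence polarization.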
# mIDH1 inhibitor = inhibitors of human mutant IDH1 R132H | IDH1-R132H enzyme, NADPH consumption, diaphorase/resazurin fluorescence | AID 602179 | 390,000 compounds, 0.093% hits | Potency, µM (doses to about 76.6 µM), without a hit: top-dose activity change, negative = inhibition, most hits filed as inhibitors | O75874; further: potency means the concentration at half of the fitted maximal effect; on the % scale 0 is the no-effect control and ±100 the full control effect; nearly all actives have a fitted effect of over 65% in size
#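 IDH1-R132H (0.5 ug/mL dispensed) in pH 7.5 Tris buffer was preincubated 30 min with compound, then given a substrate mix of 0.016 mM NADPH and 2 mM alpha-KG for 80 min at room temperature; remaining NADPH was read by diaphorase/resazurin fluorescence.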
# rTrxR1 inhibitor = inhibitors of rat thioredoxin reductase 1; recombinant rTrxR1, NADPH fluorescence consumption, selenite substrate; Potency, µM (highest dose often 114 µM), for inactives: at the highest dose activity change, negative = inhibition, hits mostly inhibitors; 390,000 compounds, 1% hits; O89049; further: potency means the concentration at half of the fitted maximal effect; on the % scale 0 is the no-effect control and ±100 the full control effect; nearly all actives have a fitted effect of over 65% in size
#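 Rat TrxR1 (90 nM in the dispensed reagent) was pre-reduced with 400 uM NADPH for 5 min at room temperature, then incubated with compound for 15 min. After 400 uM selenite was added, NADPH fluorescence (Ex 340/Em 450 nm) was followed for 8 min.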
# Resorufin autofl = autofluorescence interference, mutant IDH1 hit counter-screen; 750 tested, under 10 active; shares compounds with mIDH1 inhibitor; inhibition of signal, % at 51.2 µM; Resorufin detection reagent fluorescence interference, cell-free;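 further: 0% = wells with normal resorufin and full inhibition = wells lacking resorufin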
# IDH1 WT = wild-type IDH1 (human) inhibition counterscreen; AID 623995; Potency, µM (top dose mostly 115 µM), for the others: top-dose activity change, negative = inhibition, actives largely listed as inhibitors; WT IDH1 enzyme, NADPH diaphorase/resazurin fluorescence; 750 compounds, 9% hits; shares compounds with mIDH1 inhibitor;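 further: potency means the concentration at half of the fitted maximal effect; 0% = full WT IDH1 enzyme control and full inhibition = no enzyme wells; nearly all actives have a fitted effect of over 55% in size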
# mIDH1 confirm = inhibits human mutant IDH1 enzyme in cherrypick confirmation | 750 compounds, 83% hits | IDH1 R132H enzyme, NADPH diaphorase/resazurin fluorescence | shares compounds with mIDH1 inhibitor | AID 624002 | Potency, µM (highest dose often 76.6 µM), for the others: top-dose activity change, negative = inhibition, hits mostly inhibitors; further: potency means the concentration at half of the fitted maximal effect; nearly all actives have a fitted effect of over 50% in size
# * = called active by the depositor; ? = inconclusive; . = no result shown; [ ] = dose if it differs, or a comment. Compounds with a hit are over-represented: about 5.2% of the library has one in this group of screens. The call rests on the fitted dose curve; in most records, active means well fitted curve in the direction sought with a large enough effect; inconclusive means small, poorly fitted or top-dose-only effect, or another doubt; inactive means no such curve, though single readings can be large; an effect the other way counts as inactive or inconclusive.
SMILES,TrxR1 substrate,Sfp inh,PLK1 PBD inh,VDR inhibitor,mIDH1 inhibitor,rTrxR1 inhibitor,Resorufin autofl,IDH1 WT,mIDH1 confirm
Cc1ccc(S(=O)(=O)c2nc(-c3cccs3)oc2SCc2ccc(F)cc2)cc1,-1%,.,.,-14%,15%,8%,.,.,.
Cc1ccc(Cl)cc1N1CCN(C(=O)Cn2c(-c3cccs3)cc3cc(F)ccc32)CC1,38%,.,.,18%,10%,40%,.,.,.
COc1ccc(C)cc1N(C(=O)c1snc(C(N)=O)c1N)C(C(=O)NC1CCCCC1)c1ccc(C)o1 (stereo not drawn),12%,-2%,-9%,-5%,?,7%,-3,2%,14µM*
COC(=O)c1ccc(C2c3c(-c4ccccc4O)n[nH]c3C(=O)N2Cc2cccnc2)cc1 (stereo not drawn),-4%,.,.,4%,?,6%,5,0%,40µM*
Cc1oc2c(C)c3oc(=O)c(CCC(=O)O)c(C)c3cc2c1-c1ccccc1,1%,6%,27µM*,?,23µM*,1%,0,50µM*,13µM*
COc1ccc(C2/C=C\CN(C(=O)C3CCCC3)C(C)C(=O)N2Cc2ccc(F)cc2)cc1 (stereo not drawn),-4%,-3%,.,-14%,.,-7%,.,.,.
Cc1ccc(-c2nn(-c3ccccc3)cc2NC(=O)c2ccccc2)cc1,7%,-4%,0%,-17%,0%,19%[57.1 µM],.,.,.
CC(C)c1cccc(C(C)C)c1NC1=NS(=O)(=O)c2ccccc21,-6%,.,.,-2%,2%,3%,.,.,.
Cc1cccc(C(=O)Nc2cccc3cccnc23)c1,0%,-15%,1%,-7%,5%,-2%,.,.,.
COCCNC(=O)C1(C)CCN(C(=O)c2ccc3c(c2)C(C)(C)CCC3(C)C)C1 (stereo not drawn),.,.,-5%,.,.,.,.,.,.
CN(C)c1c(Cl)cc(/C=C2\C=Cc3ccccc32)cc1Cl,9%[0.0914 µM],.,.,.,.,-8%,.,.,.
COc1ccc(-c2nn3c(-c4ccccc4C)nnc3c3ccccc23)cc1,17%,.,.,-8%,?,21%,-2,2%,22µM*
COc1ccc(CN(CCC(c2ccccc2)c2ccc(OC(C)C)cc2)C(=O)CCl)cc1OC (stereo not drawn),-7%,-11%,-5%,-22%,?,?,-7,-17%,7.9µM*
CC(=O)C1=C(c2ccccc2)N(C(C)=O)n2c(C)nnc2S1,11%,-8%,-23%,12%,29µM*,7%,-6,-130%,6.3µM*
CNCC(=O)NCC(=O)N[C@@H](Cc1ccccc1)C(=O)N[C@@H](CC(C)C)C(=O)O,.,5%,.,7%,.,.,.,.,.
N=c1c(S(=O)(=O)c2ccccc2)cc2c(=O)n3ccccc3nc2n1C1CCCC1,8%,-29%,1%,13%,18µM*,26%,0,5%,7.1µM*
O=C(CN1C(=O)CC(c2ccco2)Sc2ccccc21)NCc1ccc2c(c1)OCO2 (stereo not drawn),11%,?,-5%,-7%,10%,-23%,.,.,.
C=C1CC2(CC(c3ccccc3)OC(c3ccccc3)C2)OC1=O (stereo not drawn),-8%,.,-9%,?,58µM*,-34%,2,?,22µM*
Cc1cc(C)nc(N/N=C/C2=C(N3CCOCC3)C(=C/c3ccccc3)/CC2)n1,-14%,7%,-16%,-10%,29µM*,-25%,-4,2%,20µM*
O=C(COc1ccc(-c2ccccc2)cc1)NNC(=O)Nc1ccccc1,3%,.,-15%,-9%,-6%,32%,.,.,.
COc1cccc(C(C(=O)NC2CCCCC2)N(C(=O)Cc2cccs2)c2ccc(-n3cnnn3)c(OC)c2)c1 (stereo not drawn),1%[57.1 µM],15%,2%,5%,?,-2%[57.1 µM],1,-4%,8.9µM*
CSc1ccc(C2c3c(-c4ccccc4O)n[nH]c3C(=O)N2Cc2ccncc2)cc1 (stereo not drawn),-4%,.,.,18%,40µM*,22%,0,4%,28µM*
CCn1c(=O)cc(OCC(=O)O)c2ccccc21,5%,-3%,-4%,-7%,-2%,14%,.,.,.
NC(=O)CSc1nc2c(c(=O)n1-c1ccccc1)C1(CCCCC1)Cc1ccccc1-2,-1%,-1%,-16%,-2%,52µM*,15%,-2,0%,25µM*
CC(=O)N1CCc2cc(Br)cc(S(=O)(=O)N3CCC(C(=O)O)CC3)c21,9%,20%,-23%,-10%,0%,28%,.,.,.
NS(=O)(=O)c1ccc(N2N=C(c3ccc(Br)cc3)CC2c2ccc(F)cc2)cc1 (stereo not drawn),400%[57.1 µM],1%,-8%,-2%,?,95%[57.1 µM],0,2%,?
CC[C@]12c3[nH]c4cc(CCC(=O)N(C)C)ccc4c3CCN1C(=O)[C@@H](CC(=O)NC/C=C(\C)CCC=C(C)C)C[C@@H]2C(=O)N1CCN(C(=O)c2ccco2)CC1,-7%,.,-1%,-9%,?,-26%,-11,-7%,32µM*
CCn1cc(S(=O)(=O)c2ccccc2)c(=O)c2cc(F)c(N3CCCCCC3)cc21,47%,.,.,3%,?,71%,2,5%,20µM*
